Measurements: the supplement of paper PMC3842684

Test system: P. falciparum NF54-pfs16-GFP late (IV-V) stage gametocytes
Assay: relative % inhibition of viable gametocyte number; higher = more gametocytocidal
Settings: 0.5 µM; stage: late (IV-V) gametocyte; incubation 72 h
Summary of the method: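 Relative inhibition was normalised to in-plate vehicle and positive-control wells, with viable gametocytes defined on confocal images as elongated GFP objects whose MitoTracker Red signal exceeded a cut-off. NF54 pfs16-GFP gametocytes, magnet-isolated at early (I/IIa, day 2) or late (day 8) stage, were plated at 10% parasitaemia, 0.1% haematocrit with compound at 5 or 0.5 µM. Plates were incubated 72 h at 37°C, 5% CO2, 5% O2, then stained overnight.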

Compound | relative % inhibition [%]
c1ccc(Cn2c(N=Nc3c(Nc4ccccc4)ccc4ccccc34)nc3ccccc32)cc1 | 102
COc1ccc(C(=O)C2CC2c2ccc(Cl)cc2)cc1 (stereo not drawn) | 14.7
C=CCc1c(C)nc2ccccc2c1O | 36.3
CCc1ccc(CNCC(O)c2ccccc2)cc1 (stereo not drawn) | 3.65
Cc1ccc(NC(=O)Nc2cccc(Cl)c2)cc1F | -16
O=C(NCC1Cc2cccc(-c3ccncc3)c2O1)c1csc2c1CCCC2 (stereo not drawn) | 5.28
O=C(NCCCN1CCC(N2CCCCC2)CC1)C1=Cc2cc(Br)ccc2OC1 | -12.5
COc1cc(SC)ccc1C(=O)N1CCCC(C)C1 (stereo not drawn) | 5.64
Cc1cccc(N2C(=O)C3C(C2=O)C2(c4ccccc4)C(=O)C3(c3ccccc3)C(c3ccc4c(c3)OCO4)=C2c2ccc3c(c2)OCO3)c1 (stereo not drawn) | 24.7
Cn1c(=O)n(C)c2cc(CNCCNc3ccnc4cc(Cl)ccc34)ccc21 | 37.6
Cc1ccc(Cl)cc1N1CCN(CCCNC(=O)C2CCN(c3nc4ccccc4[nH]3)CC2)CC1 | 28.3
COC(=O)c1ccc(Cl)c2c1C1C=CCC1C(c1cccc3ccccc13)N2 (stereo not drawn) | -9.69
CCC(O)c1ccc(Br)cc1NC(=O)c1cccc(Cl)c1 (stereo not drawn) | 12
CCOC(=O)c1cnc2c(C)cccc2c1Nc1ccc(C(C)=O)cc1 | 7.91
O=C(NCc1ccco1)C1CCN(S(=O)(=O)c2ccc(Cl)cc2)CC1 | 18.1
O=c1nc(C=Cc2ccc(Br)cc2)oc2ccccc12 | 4.47
COc1ccc(C(=O)C(CCC(CNC(C)(C)C)C(=O)c2ccc(OC)cc2)CNC(C)(C)C)cc1 (stereo not drawn) | 10.9
CC1=C(CC(=O)c2cccc([N+](=O)[O-])c2)C(=O)c2ccccc2C1=O | 39.3
